Assay [1] can be described thus: antimalarial activity against Dd2 strain (AID 2302;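 active means growth inhibition above 50% at the single 2 µM test dose, taken to imply half-maximal potency below 2 µM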;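 further: 0% = DMSO untreated growth and 100% = chloroquine plus artemisinin killed control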). Particulars: P. falciparum Dd2 in RBCs, LDH growth readout, 72 h; at 2 µM; hits give high values.
The nature of assay [2]: HepG2 cytotoxicity, primary screen, cytotoxicity control for P. falciparum antimalarial project, cell-based, ATP luminescence (AID 2303;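 active means inhibition above 50%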;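 further: 0% = DMSO wells and 100% = digitonin-killed cells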). Particulars: HepG2 viability, 24-48 h, at 10 µM, hits give high values.
The target in assay [3] is L-lactate dehydrogenase (Plasmodium falciparum (isolate CDC / Honduras)) (UniProt Q27743). Kind of assay: PfLDH activity inhibition – cell lysate, 3D7 strain, counter-screen for P. falciparum growth inhibition project (AID 2304).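 Further: 0% = vehicle and 100% = reference inhibitor.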 Particulars: P. falciparum 3D7 crude extract, LDH APAD/NBT absorbance; at 2 µM; hits give high values. (In general: The purpose of a counterscreen is to sort out artefacts and off-target activity.)

Assay [4] is described as follows: inhibition of 3D7 malaria parasite growth – strain 3D7 (AID 2306).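 Further: 0% = DMSO wells and 100% = chloroquine plus artemisinin control wells.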 Conditions: P. falciparum 3D7 erythrocytic growth, LDH absorbance, 72 h; at 2 µM; hits give high values.
The target of assay [5] is Calcium-dependent protein kinase 1 (Plasmodium falciparum (isolate 3D7)) (UniProt P62344). Kind of assay: PfCDPK1 kinase inhibitors, biochemical, TCAMS library (AID 1159585; cut-off not given, nearly all actives have IC50 up to about 0.98 µM;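 further: inhibitors leave more ATP so luminescence rises with inhibition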). Conditions: recombinant PfCDPK1, Kinase-Glo ATP depletion luminescence. A general note: In Kinase-Glo more light means more ATP remaining.
The target of assay [6] is Plasmodium falciparum protein kinase 6 (PK6, PF3D7_1337100) (UniProt Q8IDW1). Kind of assay: PfPK6 kinase inhibitors, biochemical, TCAMS library (AID 1159586). Particulars: recombinant PfPK6, Kinase-Glo ATP depletion luminescence.
In assay [7] the target is Protein kinase 7 (PK7), Plasmodium falciparum 3D7 (PF3D7_0213400) (UniProt Q7YTF7). Kind of assay: inhibition of Plasmodium PK7 catalytic activity – biochemical, TCAMS antimalarial set, Kinase-Glo luminescence (AID 1159587). Particulars: recombinant PfPK7, Kinase-Glo ATP depletion luminescence.
Assay [8] has as its target Calcium-dependent protein kinase 4 (Plasmodium falciparum (isolate 3D7)) (UniProt Q8IBS5). Kind of assay: PfCDPK4 kinase inhibitors, biochemical, TCAMS library (AID 1159588; cut-off not given, nearly all actives have IC50 up to about 0.91 µM). Conditions: recombinant PfCDPK4, Kinase-Glo ATP depletion luminescence.

Molecules are shown by their SMILES. Unmarked numbers belong to inactive results. For some of these results: Potency and affinity values are given separately. Activity calls are given as the source filed them. Unless noted, how the calls were made is not given here.

For 20 compounds, growth inhibition, inhibition and outcome results are on record in PubChem BioAssay.

Sequence of Calcium-dependent protein kinase 1 (Plasmodium falciparum (isolate 3D7)) (P62344 whole entry, looked up): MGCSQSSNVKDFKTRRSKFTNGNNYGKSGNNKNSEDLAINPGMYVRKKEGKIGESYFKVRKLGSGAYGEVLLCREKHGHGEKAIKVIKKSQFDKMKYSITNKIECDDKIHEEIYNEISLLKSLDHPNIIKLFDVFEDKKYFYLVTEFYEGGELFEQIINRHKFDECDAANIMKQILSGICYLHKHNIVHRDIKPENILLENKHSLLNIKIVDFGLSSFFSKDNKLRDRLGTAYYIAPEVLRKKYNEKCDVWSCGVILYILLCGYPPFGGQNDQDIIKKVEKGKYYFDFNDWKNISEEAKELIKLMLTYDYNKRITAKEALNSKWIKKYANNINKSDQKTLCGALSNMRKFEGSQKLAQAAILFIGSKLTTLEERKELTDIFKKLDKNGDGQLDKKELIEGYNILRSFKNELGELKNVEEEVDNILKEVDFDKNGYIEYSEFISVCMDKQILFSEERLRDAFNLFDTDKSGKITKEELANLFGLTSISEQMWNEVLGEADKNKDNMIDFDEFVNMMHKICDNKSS
Sequence of Protein kinase 7 (PK7), Plasmodium falciparum 3D7 (PF3D7_0213400) (Q7YTF7 1-343): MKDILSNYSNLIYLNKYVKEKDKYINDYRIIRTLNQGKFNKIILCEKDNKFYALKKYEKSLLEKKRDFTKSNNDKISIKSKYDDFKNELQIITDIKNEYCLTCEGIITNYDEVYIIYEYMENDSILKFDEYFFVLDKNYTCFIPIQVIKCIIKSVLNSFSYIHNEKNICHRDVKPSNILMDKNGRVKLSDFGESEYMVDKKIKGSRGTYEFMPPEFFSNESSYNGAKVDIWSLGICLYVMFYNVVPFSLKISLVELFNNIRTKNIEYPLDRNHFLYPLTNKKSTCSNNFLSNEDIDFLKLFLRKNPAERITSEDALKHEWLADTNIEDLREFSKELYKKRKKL
Sequence of L-lactate dehydrogenase (Plasmodium falciparum (isolate CDC / Honduras)) (Q27743 whole entry, looked up): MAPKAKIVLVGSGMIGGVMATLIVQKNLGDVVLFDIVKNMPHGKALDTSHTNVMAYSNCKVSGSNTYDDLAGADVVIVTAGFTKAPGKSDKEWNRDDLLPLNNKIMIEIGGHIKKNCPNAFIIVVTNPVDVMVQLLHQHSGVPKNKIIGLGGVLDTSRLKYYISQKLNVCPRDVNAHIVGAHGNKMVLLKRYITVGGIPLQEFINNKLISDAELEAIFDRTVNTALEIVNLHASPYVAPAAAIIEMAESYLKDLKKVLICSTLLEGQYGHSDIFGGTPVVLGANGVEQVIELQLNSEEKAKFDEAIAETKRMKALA
Sequence of Plasmodium falciparum protein kinase 6 (PK6, PF3D7_1337100) (Q8IDW1 1-305): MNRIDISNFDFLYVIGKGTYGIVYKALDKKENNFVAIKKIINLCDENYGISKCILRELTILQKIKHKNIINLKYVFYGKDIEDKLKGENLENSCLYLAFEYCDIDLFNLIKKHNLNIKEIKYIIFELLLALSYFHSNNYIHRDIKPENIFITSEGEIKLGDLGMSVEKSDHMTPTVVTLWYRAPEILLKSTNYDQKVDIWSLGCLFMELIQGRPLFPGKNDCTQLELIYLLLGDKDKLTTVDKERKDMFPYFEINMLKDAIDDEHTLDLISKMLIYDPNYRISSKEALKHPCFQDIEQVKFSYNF
Sequence of Calcium-dependent protein kinase 4 (Plasmodium falciparum (isolate 3D7)) (Q8IBS5 whole entry, looked up): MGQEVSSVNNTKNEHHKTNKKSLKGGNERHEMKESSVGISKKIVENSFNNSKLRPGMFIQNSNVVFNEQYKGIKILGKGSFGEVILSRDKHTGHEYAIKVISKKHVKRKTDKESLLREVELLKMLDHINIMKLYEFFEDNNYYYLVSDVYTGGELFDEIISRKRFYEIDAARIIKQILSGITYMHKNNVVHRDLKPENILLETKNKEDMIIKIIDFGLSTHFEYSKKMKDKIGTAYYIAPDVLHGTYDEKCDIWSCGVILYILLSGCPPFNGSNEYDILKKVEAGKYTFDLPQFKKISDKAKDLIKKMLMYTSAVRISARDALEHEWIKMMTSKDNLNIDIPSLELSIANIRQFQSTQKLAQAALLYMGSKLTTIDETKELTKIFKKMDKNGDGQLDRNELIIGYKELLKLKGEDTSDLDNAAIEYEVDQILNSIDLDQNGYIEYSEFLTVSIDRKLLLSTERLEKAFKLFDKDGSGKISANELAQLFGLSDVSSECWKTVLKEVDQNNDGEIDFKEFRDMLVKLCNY

In the case of `COc1ccccc1-c1ccc(C(=O)NCC2CCCN(Cc3cccc(C(F)(F)F)c3)C2)s1` (stereo not given), the figures for the growth inhibition in assay [1] and in assay [4] were 37% and 81% (active), respectively. Moreover, the inhibition (usually the drop in the measured response relative to a control, in per cent) was 18% in assay [2] and 3% in assay [3]. In addition, the result in assay [5], in assay [6], in assay [7] and in assay [8] was inactive.

For the compound `NCc1ccc(CNCc2ccc(-c3ccc(-c4nc5ccc(C(F)(F)F)cc5[nH]4)s3)cc2)cc1`, the figures for the growth inhibition in assay [1] and in assay [4] were 92% (active) and 95% (active), respectively. Besides, the inhibition in assay [2] was 34%; in assay [3], -2%. Besides, the outcome in assay [5], in assay [6], in assay [7] and in assay [8] was inactive.

Regarding `NC(=O)c1cnc2cc(-c3ccoc3)ccc2c1Nc1ccc(NC(=O)Nc2ccccc2Cl)cc1`, the growth inhibition is 76% (active) in assay [1] and 100% (active) in assay [4]. The results for the inhibition in assay [2] and in assay [3] were 39% and -5%, respectively. In addition, the result in assay [5], in assay [6], in assay [7] and in assay [8] was inactive.

With `Cc1ccc(O)cc1Nc1ccnc2ccc(-c3cccc(CN(C)C)c3)cc12`, the results for the growth inhibition in assay [1] and in assay [4] were 99% (active) and 101% (active), respectively. For the same compound, the results for the inhibition in assay [2] and in assay [3] were -3% and 1%, respectively. Further, the outcome in assay [5], in assay [6], in assay [7] and in assay [8] was inactive.

Regarding `O=C(Cn1c(CCc2cccc(F)c2F)nc(=O)c2ccccc21)N(Cc1ccc(-c2ccc(C(F)(F)F)cc2)cc1)C1CCN(C2CCSCC2)CC1`, the growth inhibition in assay [1] was 93% (active); in assay [4], 99% (active). For the same compound, the inhibition was 97% (active) in assay [2] and 0% in assay [3]. The result in assay [5], in assay [6], in assay [7] and in assay [8] was inactive.

Take `Cc1cc(N2CCCCC2)nc2ccc(NC(=O)c3cncc(Br)c3)cc12`: the growth inhibition in assay [1] was 86% (active); in assay [4], 101% (active). Further, the inhibition in assay [2] is -3%; in assay [3] it was 0%. Moreover, the result in assay [5], in assay [6], in assay [7] and in assay [8] was inactive.

As to `COc1ccc2nc(N3CCNCC3)nc(NCCCc3ccccc3)c2c1`, the growth inhibition in assay [1] was 43%; in assay [4], 100% (active). The inhibition in assay [2] is 31%; in assay [3] it was -3%. Moreover, the outcome in assay [5], in assay [6], in assay [7] and in assay [8] was inactive.

With `CCCN(CCCCNC(=O)c1ccc(-c2cccnc2)cc1)C1CCc2c(O)cccc2C1` (stereo not given), the growth inhibition was 16% in assay [1] and 87% (active) in assay [4]. Further, the inhibition in assay [2] was -1%; in assay [3], 0%. In addition, the result in assay [5], in assay [6], in assay [7] and in assay [8] was inactive.

Consider `COc1ccc2nccc([C@@H](O)CN3CCC(NCc4ccc5c(c4)NC(=O)C(C)S5)CC3)c2c1` (stereo not given in full), for which the figures for the growth inhibition in assay [1] and in assay [4] were 72% (active) and 99% (active), respectively. In addition, the inhibition was 7% in assay [2] and 2% in assay [3]. Besides, the outcome in assay [5], in assay [6], in assay [7] and in assay [8] was inactive.

Turning to `COc1ccc2nccc([C@@H](O)CN3CCC(NC(=O)c4cc5cccnc5[nH]4)CC3)c2c1`, the growth inhibition is 6% in assay [1] and 94% (active) in assay [4]. Moreover, the inhibition was -8% in assay [2] and 2% in assay [3]. In addition, the outcome in assay [5], in assay [6], in assay [7] and in assay [8] was inactive.

Take `CN(C)S(=O)(=O)c1ccc(N2CCN(CCC3(c4cccc(F)c4)CCN(C(=O)C(C)(C)C)CC3)CC2)c2nonc12`: the growth inhibition was 85% (active) in assay [1] and 91% (active) in assay [4]. The inhibition in assay [2] is 8%; in assay [3] it was -1%. Further, the result in assay [5], in assay [6], in assay [7] and in assay [8] was inactive.

On to `CS(=O)(=O)c1ccc(CNCc2cccc(-c3cccc(-c4nc5ccc(C(F)(F)F)cc5[nH]4)c3)c2)cc1`, for which the growth inhibition in assay [1] was 96% (active); in assay [4] it was 103% (active). Besides, the figures for the inhibition in assay [2] and in assay [3] were 5% and 2%, respectively. Further, the outcome in assay [5], in assay [6], in assay [7] and in assay [8] was inactive.

On to `Cc1cccc2[nH]c(-c3cccc(-c4ccc(NC(=O)C(C)CN(C)C)cc4)c3)nc12` (stereo not given), for which the figures for the growth inhibition in assay [1] and in assay [4] were 100% (active) and 101% (active), respectively. In addition, the inhibition is 29% in assay [2] and -3% in assay [3]. The result in assay [5], in assay [6], in assay [7] and in assay [8] was inactive.

Consider `Cc1[nH]c(C)c(-c2ccc(OCc3cccc(C(F)(F)F)c3)nc2)c(=O)c1Br`, for which the values for the growth inhibition in assay [1] and in assay [4] were 97% (active) and 99% (active), respectively. Further, the inhibition was 37% in assay [2] and -2% in assay [3]. For the same compound, the outcome in assay [5], in assay [6], in assay [7] and in assay [8] was inactive.

In the case of `CC(C)(C)C(=O)Nc1ccc(C(=O)Nc2cccc(-c3nc4ccccc4[nH]3)c2)cc1`, the growth inhibition is 62% (active) in assay [1] and 96% (active) in assay [4]. Further, the inhibition in assay [2] is 56% (active); in assay [3], 1%. Besides, the result in assay [5], in assay [6], in assay [7] and in assay [8] was inactive.

Regarding `CC(C)c1ccc(NC(=O)Nc2ccc(Cn3ncc(N4CCCNCC4)c(Cl)c3=O)cc2)cc1`, the growth inhibition in assay [1] was 27%; in assay [4] it was 85% (active). Moreover, the results for the inhibition in assay [2] and in assay [3] were 11% and 2%, respectively. Moreover, the result in assay [5], in assay [6], in assay [7] and in assay [8] was inactive.

In the case of `Cc1cc(C)cc(OCC(O)CN(Cc2cc(Cl)cc(Cl)c2)C(=O)Nc2ccccc2Cl)c1` (stereo not given), the growth inhibition in assay [1] is 37%; in assay [4] it was 93% (active). For the same compound, the inhibition in assay [2] is -1%; in assay [3], 2%. Further, the result in assay [5], in assay [6], in assay [7] and in assay [8] was inactive.

Consider `CCC1CCc2cc(N)cc(-c3nc4c(c(C)nn4CC)c(=O)[nH]3)c2O1` (stereo not given), for which the growth inhibition in assay [1] is 42%; in assay [4], 86% (active). The inhibition was -3% in assay [2] and -4% in assay [3]. Moreover, the result in assay [5], in assay [6], in assay [7] and in assay [8] was inactive.

Regarding `O=C(NCCNc1noc(-c2sccc2Br)n1)c1ccc(Cl)cc1`, the growth inhibition in assay [1] was 1%; in assay [4], 93% (active). In addition, the inhibition was -5% in assay [2] and 2% in assay [3]. Moreover, the result in assay [5], in assay [6], in assay [7] and in assay [8] was inactive.

As to `CC(=O)c1cc(N2CCOCC2)ccc1N`, the growth inhibition in assay [1] was 43%; in assay [4], 91% (active). The inhibition in assay [2] is 7%; in assay [3], 3%. Also, the result in assay [5], in assay [6], in assay [7] and in assay [8] was inactive.
